Measured values from PubChem BioAssay (NCI).
This is part of a sample that, as a whole, favours compounds with a hit. Of some 83,000 tested, about 20% had one in any assay.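 Plates (96-well) were seeded with cells, treated with compound at one concentration, and incubated for 48 hours before percent growth was determined.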 The source made the active and inactive calls. How the source made its calls: active means growth percent below 10; inactive means the rest.

What was measured:
Experiment in all cases: NCI-60 one-dose screen, 48 h (100 = growth as untreated, 0 = no growth, -100 = all killed)
Settings in all cases: 10 µM unless noted
[1] = system: HCT-15 colon
[2] = system: HT29 colon
[3] = system: SNB-75 CNS
[4] = system: SNB-19 CNS
[5] = system: U251 CNS
[6] = system: PC-3 prostate
[7] = system: SK-MEL-5 melanoma
[8] = system: UACC-62 melanoma
[9] = system: LOX IMVI melanoma
[10] = system: SK-MEL-28 melanoma

Measured: growth

COc1ccc(C(=O)/C=C/c2sc(Cl)nc2Cl)cc1
inactive: [1] 13.1% | [2] 31.9% | [3] 50.9% | [4] 68.9% | [5] 16.5% | [6] 52.3% | [8] 58.8% | [10] 53.2%
active: [7] -39.1% | [9] -49.9%

COc1ccc(CN2c3ccccc3Sc3ccccc32)c(F)c1
inactive: [1] 35.4% | [4] 40.9% | [5] 30% | [6] 30.3% | [7] 25.8% | [8] 33.1% | [9] 52.7% | [10] 53%
active: [2] 3.61% | [3] -5.99%

CN1CCN(c2ccc(-c3cc4c(Nc5ccc(F)c(Cl)c5)ncnn4c3)cc2)CC1
inactive: [3] 80.5% | [4] 103% | [5] 66% | [6] 80.8% | [7] 87.5% | [8] 53.2% | [10] 71.5%
active: [1] -12.8% | [2] 7.09% | [9] -53.6%

CC1Cc2c(ncn3c(-c4ccc(F)cc4)nnc23)N(C)c2ccccc21 (stereo not given)
active: [3] -7.85%
inactive: [1] 72% | [2] 18.3% | [4] 48.5% | [5] 39.3% | [6] 63% | [7] 96.7% | [8] 73.5% | [9] 12.6% | [10] 85.4%

COc1cc(C2CC(c3ccc(N(C)C)cc3)=NN2C(C)=O)cc(OC)c1OC (stereo not given)
active: [2] 9.83% | [3] -23.6% | [7] 9%
inactive: [1] 24.6% | [4] 39.3% | [5] 29.3% | [6] 29.4% | [8] 26.9% | [9] 37.6% | [10] 52.2%

Cc1ccccc1C(=O)NN
inactive: [1] 106% | [2] 98.9% | [3] 91.1% | [4] 105% | [5] 104% | [6] 92.8% | [7] 119% | [8] 101% | [9] 109% | [10] 115%

CCCCOc1nc2c(C)cccc2cc1-c1cc(-c2ccc(Cl)cc2)nc(-c2ccc(Cl)cc2)c1
inactive: [1] 103% | [2] 103% | [3] 106% | [4] 92.3% | [5] 100% | [6] 94.8% | [7] 103% | [8] 97.8% | [9] 98.3% | [10] 101%

COc1c(N2CC3CCCN(C(C)=O)C3C2)c(F)cc2c(=O)c(C(=O)N[C@H]3C(O)[C@@H](O)C(CO)O[C@H]3O)cn(C3CC3)c12 (stereo not given in full)
inactive: [1] 98.5% | [2] 105% | [3] 100% | [4] 99.4% | [5] 102% | [6] 108% | [7] 101% | [8] 101% | [9] 87.1% | [10] 112%

O=[N+]([O-])c1ccc(Oc2nc(Nc3ccc(O[C@H]4CO[C@H]5[C@@H]4OC[C@@H]5O)c(Cl)c3)ncc2F)c(Cl)c1
active: [3] -2.13% | [7] -90.9% | [8] -8.64%
inactive: [1] 26.2% | [2] 24.8% | [4] 56.6% | [5] 23.6% | [6] 34% | [9] 16.7% | [10] 32.3%

COc1cccc(-c2nn(-c3ccccc3)cc2-c2ccnc(N3CCOCC3)c2)c1
inactive: [1] 85.9% | [2] 86.7% | [3] 97.2% | [4] 99.9% | [5] 96.2% | [6] 70.2% | [7] 80.4% | [8] 71.8% | [9] 89.7% | [10] 108%

COc1cc(C(=O)/C=C/c2sc(Cl)nc2Cl)cc(OC)c1OC
active: [1] -57.2% | [5] 6.7% | [9] -86.5%
inactive: [2] 25.1% | [3] 73.1% | [4] 77.6% | [6] 50.8% | [7] 88.7% | [8] 85.1% | [10] 18.5%

O=C1COCCN1c1ccc(NCc2cn(C(=O)c3ccc(Cl)cc3)c3ccccc23)cc1
inactive: [1] 54.9% | [2] 44.5% | [3] 59.6% | [4] 91.7% | [5] 50.9% | [6] 71.4% | [7] 25.1% | [9] 77.1% | [10] 97%
active: [8] -41.1%

O=c1c2cc(F)ccc2sc2c(N3CCNCC3)nc3ccccc3c12
inactive: [3] 70.2% | [4] 65.3% | [6] 48.7% | [7] 76.8% | [8] 59.5% | [10] 57.7%
active: [1] -40.7% | [2] -37.7% | [5] -24.2% | [9] -99.1%

COc1ccc(C2C(N)=NNC2c2cccc(O)c2)cc1 (stereo not given)
inactive: [1] 102% | [2] 104% | [3] 84.7% | [4] 81.3% | [5] 93.6% | [6] 95.6% | [7] 101% | [8] 91.2% | [9] 97.7% | [10] 108%

COc1cccc2nc3n(c12)C(c1c(F)cccc1F)SC3 (stereo not given)
inactive: [1] 101% | [2] 100% | [3] 96% | [4] 101% | [5] 92.5% | [6] 80.6% | [7] 86% | [8] 77.5% | [9] 93.1% | [10] 112%

C#Cc1cccc(NC(=O)Nc2ccccc2NC(=O)CCl)c1
active: [1] -19.8% [8.25 µM] | [2] -15.5% [8.25 µM] | [3] -83.9% [8.25 µM] | [5] -85.2% [8.25 µM] | [6] -29% [8.25 µM] | [7] -94.8% [8.25 µM] | [8] -94.1% [8.25 µM] | [9] -94.4% [8.25 µM] | [10] -10.4% [8.25 µM]
inactive: [4] 19.7% [8.25 µM]

CCCCOc1nc2ccc(OC)cc2cc1-c1cc(-c2ccc(Cl)cc2)nc(-c2ccc(Cl)cc2)c1
inactive: [1] 104% | [2] 104% | [3] 91.2% | [4] 93.6% | [5] 102% | [6] 96.9% | [7] 102% | [8] 93.5% | [9] 101% | [10] 104%

COc1ccc(-c2nnc(COc3ccc(Cl)cc3Cl)o2)cc1OC
active: [3] -42%
inactive: [1] 49.5% | [2] 28.7% | [4] 44.6% | [5] 37.2% | [6] 43.7% | [7] 28.2% | [8] 43.7% | [9] 16.1% | [10] 67.2%

O=C(N/N=C/[C@H](O)[C@@H](O)[C@@H](O)[C@H](O)CO)c1ccc(NC(=O)c2cccnc2)cc1
inactive: [1] 105% | [2] 111% | [3] 92.6% | [4] 97.4% | [5] 102% | [6] 102% | [7] 104% | [8] 95.5% | [9] 104% | [10] 111%

COc1ccc2sc3c(NCCCN(C)C)nc4ccccc4c3c(=O)c2c1
active: [2] -47.5% | [5] -1.18% | [9] -100% | [10] -73.1%
inactive: [1] 50.2% | [3] 53.5% | [4] 71.4% | [6] 63% | [7] 66.4% | [8] 77.3%

O=C1c2cccc3cccc(c23)C(=O)N1Nc1nc(N2CCOCC2)nc(N2CCN(c3ccccc3)CC2)n1
inactive: [1] 33.7% | [2] 24.3% | [3] 21.4% | [4] 45.6% | [5] 59.3% | [6] 43.4% | [8] 32.2% | [9] 39.2% | [10] 52.5%
active: [7] 4.98%

CSc1ccc2c(c1)c(CCN)c(C)n2Cc1ccc(Cl)c(Cl)c1
active: [1] -91.3% | [2] -82.9% | [3] -84.3% | [4] -75% | [5] -87.3% | [6] -90% | [7] -95.1% | [8] -89.6% | [9] -89.7% | [10] -65.6%

O=C(CSc1nccc(Nc2ccc(S(=O)(=O)Nc3nccs3)cc2)n1)c1ccc(C(F)(F)F)cc1
inactive: [1] 103% | [2] 106% | [3] 91.5% | [4] 93.2% | [5] 86.6% | [6] 93.2% | [7] 95.1% | [8] 93.2% | [9] 99.2% | [10] 108%

NCCOc1ncccc1/C=C1\c2ccccc2-c2ccc(C(F)F)cc21
inactive: [1] 28.8% | [2] 48.9% | [3] 53.2% | [4] 40.4% | [5] 35.9% | [6] 50.9% | [7] 58.2% | [8] 68.2% | [9] 12.3% | [10] 82%

S=C(c1cccs1)N1CCN(c2cccc(Cl)c2)CC1
inactive: [1] 88.7% | [2] 89.8% | [3] 100% | [4] 102% | [5] 93.7% | [6] 89.5% | [7] 92.1% | [8] 88.1% | [9] 109% | [10] 104%

CCCCN(C)N=Nc1ccc(C(N)=O)cc1
inactive: [1] 114% | [2] 107% | [3] 97.3% | [4] 105% | [5] 108% | [6] 103% | [7] 108% | [8] 98.7% | [9] 107% | [10] 104%

O=C(Nc1ccc(I)cc1F)c1cc(I)ccc1O
inactive: [2] 78.7% | [4] 17.5% | [5] 16.1%
active: [1] 4.84% | [3] 1.71% | [6] 7.79% | [7] -95.8% | [8] -24.1% | [9] 8.01% | [10] 5.11%
